Results published in ChEMBL document CHEMBL3988442, “University of Dundee, Small-Polar-MMV Screening Library” (2021).
In all, about 48,000 compounds went through this assay and about 13,000 (27%) showed an effect of 50% or more. The list shows a part of the results.

Each compound was assayed on Wolbachia pipientis (assay: Anti-Wolbachia Cell-Based Screen). Conditions: 5 µM.
Type: functional
Parameters: scale not given: in the data most compounds retested in dose-response had high values
For `O=C(Cc1ccccc1F)NCC1CCN(CCc2ccccc2)C1` (stereo not drawn), the “Percent Effect” value was -7.846%. `Cn1c(C2CC2)nc2c1CCN(CCc1ccccn1)C2` was tested, and the “Percent Effect” value was -2.558%. `CCN1CCN(c2ncc(-c3cc(C)no3)c(-c3ccoc3C)n2)CC1` was tested, and the “Percent Effect” value was -0.7712%. In the case of `CNc1nc2c(c(C(=O)N3CCCC3)n1)CN(C(=O)c1cccs1)CC2`, the “Percent Effect” value is reported as 93.6%. `Cn1cc(CN2CC[C@H]3C[C@@H](c4nc(C5CC5)cs4)O[C@@H]3C2)cn1` was tested, and the “Percent Effect” value was -0.3412%. In the case of `COc1cc(N2CC3(CCN(S(=O)(=O)C4CC4)C3)C2)ncn1`, the “Percent Effect” value is reported as -10.78%. In the case of `Cc1cc(C(=O)N2CCC(O)(Cn3ccc4ccncc43)CC2)on1`, the “Percent Effect” value is reported as 111.8%. In the case of `CN(C)c1ncc(-c2ccc(F)cc2)c(C2CNCCO2)n1.Cl` (stereo not drawn), the “Percent Effect” value is reported as 112.1%. In the case of `CSCC(=O)NC1CCN(C(C)c2ccccc2)CC1` (stereo not drawn), the “Percent Effect” value is reported as -9.489%. With `CS(=O)(=O)c1cc(Cl)cnc1C1CCN(C(=O)C2CCOCC2)CC1` the “Percent Effect” value was 98%. `CC(C)c1nc(CN2CCCN(Cc3nnc(C4CC4)o3)CC2)no1` was tested, and the “Percent Effect” value was 0.1522%. For `CCCSCC(=O)NCc1cccc(CN(C)CC)c1`, the “Percent Effect” value was 105%. For `CC(=O)c1cc(CC(=O)NCc2cccc(F)c2F)cs1`, the “Percent Effect” value was -6.344%. With `O=C(NCCn1ccnc1)C1COCC(=O)N1Cc1ccccc1` (stereo not drawn) the “Percent Effect” value was -11.36%. With `Cc1cnn(CC2CCCCN2C(=O)c2ccc(N(C)C)nc2)c1` (stereo not drawn) the “Percent Effect” value was 89.91%. In the case of `O=C(c1cn(-c2ccccc2Cl)nn1)N1CCCSCC1`, the “Percent Effect” value is reported as 0.4154%. In the case of `Cc1ccc(C(CNC(=O)c2c(C)noc2C(C)C)N(C)C)cc1` (stereo not drawn), the “Percent Effect” value is reported as 95.03%. For `Cc1cccc(N2CCN(C(=O)c3c(C)nn(C)c3C)CC2)c1C`, the “Percent Effect” value was 34.44%. With `O=C(NC1CCOCC1)c1cccc(C2CCCNC2)c1` (stereo not drawn) the “Percent Effect” value was 85.12%. With `CC(C)(C)c1n[nH]cc1CN1CCc2nc3ccsc3c(=O)n2CC1` the “Percent Effect” value was -17.99%. `Cc1cccc(C2CCCN(C(=O)CN3C(=O)CCNC3=O)C2)c1` (stereo not drawn) was tested, and the “Percent Effect” value was 2.396%. For `N#Cc1cccc(CN2CCN(Cc3cscn3)CC2)c1`, the “Percent Effect” value was -8.185%. `COc1cc(CNc2nc(C(F)(F)F)no2)cc(OC)c1OC` was tested, and the “Percent Effect” value was 5.574%. For `CC(C)c1noc(Cn2ncc3ccccc3c2=O)n1`, the “Percent Effect” value was -9.946%. In the case of `CCCS(=O)(=O)N1CCN(c2cc(-n3ccnc3)nc(C)n2)CC1`, the “Percent Effect” value is reported as -9.543%. With `Cc1cc(N(C)C)nc(C2(C)CCCN2CC(N)=O)n1` (stereo not drawn) the “Percent Effect” value was 87.15%. In the case of `COCc1ncn(Cc2nc(-c3ccc(OC)c(OC)c3)oc2C)n1`, the “Percent Effect” value is reported as 7.274%. With `CCOCC1CN(C(=O)c2cccnc2)Cc2cnn(C)c21` (stereo not drawn) the “Percent Effect” value was 105%. `CC(C)N[C@@H]1CO[C@H](CNC(=O)Nc2ccccc2)[C@H]1O` was tested, and the “Percent Effect” value was -15.53%. For `Cn1ccnc(Nc2ccc3c(c2)CCN3C(=O)c2cccnc2)c1=O`, the “Percent Effect” value was -3.992%. With `CCc1ncncc1C(=O)Nc1ccc2ccn(CCN(C)C)c2c1` the “Percent Effect” value was -10.28%. In the case of `O[C@@]1(CNCCOc2ccccc2)CCCN2CCCC[C@@H]21`, the “Percent Effect” value is reported as -8.201%. In the case of `COCc1cc(N(C)Cc2cnccn2)nc(C(C)(C)C)n1`, the “Percent Effect” value is reported as 4.515%. In the case of `Cc1ncc(-c2ccnc(N[C@@H](C)CO)n2)c(C2CCCCC2)n1`, the “Percent Effect” value is reported as 99.14%. For `CCS(=O)(=O)N1Cc2c(Cn3cccc3)nn(C(C)C)c2C1`, the “Percent Effect” value was 3.857%. With `CCC(C)NC(=O)CS(=O)(=O)Cc1cc(Cl)ccc1OC` (stereo not drawn) the “Percent Effect” value was 28.04%. In the case of `Cc1cnc(N2CCCC(c3ccccc3)C2)nc1-c1ncnn1C` (stereo not drawn), the “Percent Effect” value is reported as -17.16%. For `CCc1csc(C2CCCN(C(=O)c3cnc[nH]3)C2)n1` (stereo not drawn), the “Percent Effect” value was 106.6%. For `Cc1cnc2n(c1=O)C(CC(=O)NCc1cccnc1)CS2` (stereo not drawn), the “Percent Effect” value was 115%. In the case of `CCOC(C)c1nc(CN2CCNCC2)cs1` (stereo not drawn), the “Percent Effect” value is reported as 1.236%. In the case of `Cc1c[nH]nc1C1CCCN(C(=O)c2c(C)noc2C)C1` (stereo not drawn), the “Percent Effect” value is reported as 107%. `Cc1csc(CN(C)C2CCN(c3sccc3C#N)C2=O)n1` (stereo not drawn) was tested, and the “Percent Effect” value was 9.47%. With `O=C(NC1CC1)c1cc(NC(=O)N2CCCC2)ccc1Cl` the “Percent Effect” value was -51.77%. `O=C(c1cccnc1SC/C=C/c1ccccc1)N1CCOCC(O)C1` (stereo not drawn) was tested, and the “Percent Effect” value was 8.468%. `CNC(=O)NCC1CCC2(CCN(C(=O)c3cccnc3)CC2)CO1.O=C(O)C(F)(F)F` (stereo not drawn) was tested, and the “Percent Effect” value was 102.7%. With `Cn1cc(NC(=O)Cc2cccs2)c(=O)n(C)c1=O` the “Percent Effect” value was -7.177%. `Cc1ccc(Oc2ccc(NC(=O)NCC3CCOC3)cn2)cc1C` (stereo not drawn) was tested, and the “Percent Effect” value was -4.291%. In the case of `CCCc1ncc(CN(CCOC)Cc2cccs2)cn1`, the “Percent Effect” value is reported as -13.63%. For `CCCn1[nH]cc/c1=N\C(=O)CN1CCc2cnc(C(C)C)nc2C1`, the “Percent Effect” value was 129.2%. With `CNC(=O)c1noc(CN2CC[C@](C)(O)[C@H](C)C2)n1` the “Percent Effect” value was 23.29%. `CC(C)C(=O)N1CCCC2(C1)CN(c1nncs1)CCO2.O=C(O)C(F)(F)F` (stereo not drawn) was tested, and the “Percent Effect” value was 94.93%. For `CNC(=O)[C@H]1C[C@@H]2CN(S(=O)(=O)c3ccc(F)cc3)C[C@@H]2N1C.O=C(O)C(F)(F)F`, the “Percent Effect” value was -8.738%. With `O=C(NCCNS(=O)(=O)c1ccc2c(c1)CCCC2)c1ccoc1` the “Percent Effect” value was 1.057%. `Nc1cc2c(nn1)CCN(C(=O)CC1CCCC1)C2` was tested, and the “Percent Effect” value was -4.566%. For `CCc1ncc(C(=O)N2CC(Oc3ccccc3Cl)C2)cn1`, the “Percent Effect” value was 4.007%. In the case of `CCN1CCC(CC(=O)N2CCn3cccc3C2c2cccnc2)CC1` (stereo not drawn), the “Percent Effect” value is reported as -1.172%. In the case of `COc1cccc(CN2CCC(O)(c3ccc(C)cn3)CC2)c1OC`, the “Percent Effect” value is reported as -1.243%. In the case of `CN(C)C(=O)CN1CCOCC2(CCN(CC3CCOC3)CC2)C1.O=C(O)C(F)(F)F.O=C(O)C(F)(F)F` (stereo not drawn), the “Percent Effect” value is reported as -17.88%. In the case of `CN(C)c1ncccc1CNC(=O)NCc1ccco1`, the “Percent Effect” value is reported as -3.644%. For `O=C(O)C(F)(F)F.O=C([C@H]1CCCO1)N1CC[C@H](O)[C@@H]1Cc1ccncc1`, the “Percent Effect” value was -12.15%. For `COCCC1(CO)CCCN(Cc2cc(C(F)(F)F)ccc2F)C1` (stereo not drawn), the “Percent Effect” value was 0.6502%. `CC(C)c1nn(C)c(N2CCOCC2)c1CN[C@H](C)CO` was tested, and the “Percent Effect” value was -7.825%. `CCNC(=O)N1CCN(Cc2nc3ccccc3[nH]2)[C@@H]2CS(=O)(=O)C[C@@H]21` was tested, and the “Percent Effect” value was 3.535%. `Cc1nn(C)c(C)c1OCC(=O)N1CCCC1` was tested, and the “Percent Effect” value was -17.38%. `OC1(CNCCSc2ccccn2)CCCNC1` (stereo not drawn) was tested, and the “Percent Effect” value was -44.86%. `O=C(NCCCN1CCCCC1)c1ccc(-n2ccc3ccccc32)s1` was tested, and the “Percent Effect” value was -1.697%. `CCN(C)CC(C)Cn1cnc(-c2ccccc2)c1C` (stereo not drawn) was tested, and the “Percent Effect” value was 25.31%. For `Cc1nc(C2(NC(=O)NCc3cc(C#N)ccc3F)CCCC2)no1`, the “Percent Effect” value was -8.279%.
